Over roughly 2,900 compounds, “NF-kB SEAP reporter activity, fold change vs agonist alone” has its median near 0.99; the highest 2% begin near 2.6. For the sample, the highest values were picked, then their nearest neighbours and some compounds at random.
Tests used:
RAW-Dual [1] = test: NF-kB SEAP reporter activity, fold change vs agonist alone; higher = enhanced NF-kB activity
Summary of the method: (§1)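 Library stock was pin-tooled at 50 nL into 384-well plates of RAW-Dual macrophages (50,000 cells/well, DMEM), followed 1 h later by a PRR agonist, and the cells were kept at 37 °C, 5% CO2. Supernatant collected after 20 hours was read for IRF by QuantiLuc luminescence and for NF-κB by QuantiBlue absorbance at 620 nm. Reporter activity is fold change over agonist-alone wells, and a well counted as cytotoxic when its IncuCyte confluency was below 70% of agonist controls in both mask sets.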

RAW-Dual [2] = test: NF-kB SEAP reporter activity, fold change vs agonist alone; cytotoxicity flag (confluency mask): cytotoxic (confluency <70% of control); higher = enhanced NF-kB activity
Summary of the method: as §1

RAW-Dual [3] = test: NF-kB SEAP reporter activity, fold change vs agonist alone; cytotoxicity flag (confluency mask): not cytotoxic; higher = enhanced NF-kB activity
Summary of the method: as §1

[4] = library stock concentration (final ~1000-fold dilution): 10 mM, cytotoxicity flag (confluency mask): cytotoxic (confluency <70% of control), agonist: Imiquimod (TLR7) […]
[5] = library stock concentration (final ~1000-fold dilution): 10 mM, cytotoxicity flag (confluency mask): cytotoxic (confluency <70% of control), agonist: MPLA (TLR4) […]
[6] = agonist: ODN 1826 (TLR9) 0.5 ug/mL
[7] = agonist: Pam2CSK4 (TLR2/6) 0.1 ug/mL
[8] = agonist: Pam3CSK4 (TLR2/1) 0.1 ug/mL
[9] = library stock concentration (final ~1000-fold dilution): 10 mM, cytotoxicity flag (confluency mask): not cytotoxic, agonist: Imiquimod (TLR7) […]
[10] = library stock concentration (final ~1000-fold dilution): 10 mM, cytotoxicity flag (confluency mask): not cytotoxic, agonist: MPLA (TLR4) […]

CC(C)CNc1ccnc(NCc2csc(-c3ccccc3)n2)n1.Cl
NF-kB SEAP reporter activity (RAW-Dual [1]; [4]): 1.85 | NF-kB SEAP reporter activity (RAW-Dual [1]; [5]): 1.47

CC(C)CNc1ccnc(NCc2csc(-c3ccccc3)n2)n1.Cl (library stock concentration (final ~1000-fold dilution): 10 mM)
NF-kB SEAP reporter activity (RAW-Dual [2]; agonist: LPS (TLR4) 0.1 ug/mL): 1.62 | NF-kB SEAP reporter activity (RAW-Dual [2]; [6]): 0.221 | NF-kB SEAP reporter activity (RAW-Dual [2]; [7]): 0.625 | NF-kB SEAP reporter activity (RAW-Dual [2]; [8]): 0.446

Nc1ccn(C2OC(CO)C(O)C2(F)F)c(=O)n1 (stereo unspecified)
NF-kB SEAP reporter activity (RAW-Dual [1]; [4]): 2.14 | NF-kB SEAP reporter activity (RAW-Dual [1]; [5]): 1.35

Nc1ccn(C2OC(CO)C(O)C2(F)F)c(=O)n1 (stereo unspecified) (library stock concentration (final ~1000-fold dilution): 10 mM)
NF-kB SEAP reporter activity (RAW-Dual [2]; agonist: LPS (TLR4) 0.1 ug/mL): 0.91 | NF-kB SEAP reporter activity (RAW-Dual [2]; [6]): 1.88 | NF-kB SEAP reporter activity (RAW-Dual [2]; [7]): 1.18 | NF-kB SEAP reporter activity (RAW-Dual [2]; [8]): 1.05

CCCCCCOC(=O)c1cc(O)c(=O)c2c(O)c(O)c(OC)cc2c1 (library stock concentration (final ~1000-fold dilution): 10 mM)
NF-kB SEAP reporter activity (RAW-Dual [3]; agonist: LPS (TLR4) 0.1 ug/mL): 0.614 | NF-kB SEAP reporter activity (RAW-Dual [3]; [6]): 0.459 | NF-kB SEAP reporter activity (RAW-Dual [3]; [7]): 0.599 | NF-kB SEAP reporter activity (RAW-Dual [3]; [8]): 0.895

CCCCCCOC(=O)c1cc(O)c(=O)c2c(O)c(O)c(OC)cc2c1
NF-kB SEAP reporter activity (RAW-Dual [1]; [9]): 1.2 | NF-kB SEAP reporter activity (RAW-Dual [1]; [10]): 0.857

NC(=O)c1cccc2nc(-c3ccc(C4CCCN4)cc3F)[nH]c12 (stereo unspecified)
NF-kB SEAP reporter activity (RAW-Dual [1]; [9]): 1.14 | NF-kB SEAP reporter activity (RAW-Dual [1]; [10]): 0.748

NC(=O)c1cccc2nc(-c3ccc(C4CCCN4)cc3F)[nH]c12 (stereo unspecified) (library stock concentration (final ~1000-fold dilution): 10 mM)
NF-kB SEAP reporter activity (RAW-Dual [3]; agonist: LPS (TLR4) 0.1 ug/mL): 0.553 | NF-kB SEAP reporter activity (RAW-Dual [3]; [6]): 0.198 | NF-kB SEAP reporter activity (RAW-Dual [3]; [7]): 1.03 | NF-kB SEAP reporter activity (RAW-Dual [3]; [8]): 1

COC(=O)CC(O)(CCCC(C)(C)O)C(=O)OC1C(OC)=CC23CCCN2CCc2cc4c(cc2C13)OCO4 (stereo unspecified) (library stock concentration (final ~1000-fold dilution): 10 mM)
NF-kB SEAP reporter activity (RAW-Dual [2]; agonist: LPS (TLR4) 0.1 ug/mL): 0.397 | NF-kB SEAP reporter activity (RAW-Dual [2]; [6]): 0.169 | NF-kB SEAP reporter activity (RAW-Dual [2]; [7]): 0.0771 | NF-kB SEAP reporter activity (RAW-Dual [2]; [8]): 0.133

COC(=O)CC(O)(CCCC(C)(C)O)C(=O)OC1C(OC)=CC23CCCN2CCc2cc4c(cc2C13)OCO4 (stereo unspecified)
NF-kB SEAP reporter activity (RAW-Dual [1]; [4]): 0.141 | NF-kB SEAP reporter activity (RAW-Dual [1]; [5]): 0.255

Cc1ccc(C(=O)N(CCCN)C(c2oc3cc(Cl)ccc3c(=O)c2Cc2ccccc2)C(C)C)cc1.Cl (stereo unspecified) (library stock concentration (final ~1000-fold dilution): 10 mM)
NF-kB SEAP reporter activity (RAW-Dual [3]; agonist: LPS (TLR4) 0.1 ug/mL): 0.189 | NF-kB SEAP reporter activity (RAW-Dual [3]; [6]): 0.953 | NF-kB SEAP reporter activity (RAW-Dual [3]; [7]): 0.344 | NF-kB SEAP reporter activity (RAW-Dual [3]; [8]): 0.73

Cc1ccc(C(=O)N(CCCN)C(c2oc3cc(Cl)ccc3c(=O)c2Cc2ccccc2)C(C)C)cc1.Cl (stereo unspecified)
NF-kB SEAP reporter activity (RAW-Dual [1]; [9]): 0.905 | NF-kB SEAP reporter activity (RAW-Dual [1]; [10]): 1.03

Oc1cc(CNC(=S)/C=C/c2cc(O)c(O)c(Br)c2)cc(O)c1O
NF-kB SEAP reporter activity (RAW-Dual [1]; [9]): 1.78 | NF-kB SEAP reporter activity (RAW-Dual [1]; [10]): 2.29

Oc1cc(CNC(=S)/C=C/c2cc(O)c(O)c(Br)c2)cc(O)c1O (library stock concentration (final ~1000-fold dilution): 10 mM)
NF-kB SEAP reporter activity (RAW-Dual [3]; agonist: LPS (TLR4) 0.1 ug/mL): 3.51 | NF-kB SEAP reporter activity (RAW-Dual [3]; [6]): 2.77 | NF-kB SEAP reporter activity (RAW-Dual [3]; [7]): 1.67 | NF-kB SEAP reporter activity (RAW-Dual [3]; [8]): 0.821

Cc1cc2c(F)c(Oc3ncnn4cc(OCC(C)OC(=O)C(C)N)c(C)c34)ccc2[nH]1 (stereo unspecified)
NF-kB SEAP reporter activity (RAW-Dual [1]; [4]): 1.98 | NF-kB SEAP reporter activity (RAW-Dual [1]; [5]): 1.72

Cc1cc2c(F)c(Oc3ncnn4cc(OCC(C)OC(=O)C(C)N)c(C)c34)ccc2[nH]1 (stereo unspecified) (library stock concentration (final ~1000-fold dilution): 10 mM)
NF-kB SEAP reporter activity (RAW-Dual [2]; agonist: LPS (TLR4) 0.1 ug/mL): 1.52 | NF-kB SEAP reporter activity (RAW-Dual [2]; [6]): 0.94 | NF-kB SEAP reporter activity (RAW-Dual [2]; [7]): 0.759 | NF-kB SEAP reporter activity (RAW-Dual [2]; [8]): 1.13

Nc1ccn(CC(CO)OCP(=O)(O)O)c(=O)n1 (stereo unspecified)
NF-kB SEAP reporter activity (RAW-Dual [1]; library stock concentration (final ~1000-fold dilution): 10 mM water, cytotoxicity flag (confluency mask): not cytotoxic, agonist: Imiquimod (TLR7) […]): 0.956 | NF-kB SEAP reporter activity (RAW-Dual [1]; library stock concentration (final ~1000-fold dilution): 10 mM water, cytotoxicity flag (confluency mask): not cytotoxic, agonist: MPLA (TLR4) […]): 1.04

Nc1ccn(CC(CO)OCP(=O)(O)O)c(=O)n1 (stereo unspecified) (library stock concentration (final ~1000-fold dilution): 10 mM water)
NF-kB SEAP reporter activity (RAW-Dual [3]; agonist: LPS (TLR4) 0.1 ug/mL): 1.2 | NF-kB SEAP reporter activity (RAW-Dual [3]; [6]): 1.23 | NF-kB SEAP reporter activity (RAW-Dual [3]; [7]): 1.32 | NF-kB SEAP reporter activity (RAW-Dual [3]; [8]): 1.29

O=C(c1cn(Cc2cncn2Cc2ccc(Br)cc2)cc1-c1cccc2ccccc12)N1CCOCC1 (library stock concentration (final ~1000-fold dilution): 10 mM)
NF-kB SEAP reporter activity (RAW-Dual [3]; agonist: LPS (TLR4) 0.1 ug/mL): 2.82 | NF-kB SEAP reporter activity (RAW-Dual [3]; [6]): 1.54 | NF-kB SEAP reporter activity (RAW-Dual [3]; [7]): 0.96 | NF-kB SEAP reporter activity (RAW-Dual [3]; [8]): 1.16

O=C(c1cn(Cc2cncn2Cc2ccc(Br)cc2)cc1-c1cccc2ccccc12)N1CCOCC1
NF-kB SEAP reporter activity (RAW-Dual [1]; [9]): 1.35 | NF-kB SEAP reporter activity (RAW-Dual [1]; [10]): 1.46

O=C1NC(=O)C(c2cn3c4c(cccc24)CCC3)C1c1c[nH]c2ccccc12 (stereo unspecified) (library stock concentration (final ~1000-fold dilution): 10 mM)
NF-kB SEAP reporter activity (RAW-Dual [3]; agonist: LPS (TLR4) 0.1 ug/mL): 3.41 | NF-kB SEAP reporter activity (RAW-Dual [3]; [6]): 2.7 | NF-kB SEAP reporter activity (RAW-Dual [3]; [7]): 1.49 | NF-kB SEAP reporter activity (RAW-Dual [3]; [8]): 1.4

O=C1NC(=O)C(c2cn3c4c(cccc24)CCC3)C1c1c[nH]c2ccccc12 (stereo unspecified)
NF-kB SEAP reporter activity (RAW-Dual [1]; [9]): 2.44 | NF-kB SEAP reporter activity (RAW-Dual [1]; [10]): 1.84

Cl.Clc1cccc(-c2nnnn2Cc2cccnc2)c1Cl (library stock concentration (final ~1000-fold dilution): 10 mM)
NF-kB SEAP reporter activity (RAW-Dual [3]; agonist: LPS (TLR4) 0.1 ug/mL): 1.07 | NF-kB SEAP reporter activity (RAW-Dual [3]; [6]): 0.95 | NF-kB SEAP reporter activity (RAW-Dual [3]; [7]): 1.04 | NF-kB SEAP reporter activity (RAW-Dual [3]; [8]): 0.958

Cl.Clc1cccc(-c2nnnn2Cc2cccnc2)c1Cl
NF-kB SEAP reporter activity (RAW-Dual [1]; [9]): 1 | NF-kB SEAP reporter activity (RAW-Dual [1]; [10]): 1.06

CC1COC2Cn3cc(C(=O)NCc4ccc(F)cc4F)c(=O)c(O)c3C(=O)N12 (stereo unspecified) (library stock concentration (final ~1000-fold dilution): 10 mM)
NF-kB SEAP reporter activity (RAW-Dual [3]; agonist: LPS (TLR4) 0.1 ug/mL): 1.38 | NF-kB SEAP reporter activity (RAW-Dual [3]; [6]): 1.03 | NF-kB SEAP reporter activity (RAW-Dual [3]; [7]): 0.808 | NF-kB SEAP reporter activity (RAW-Dual [3]; [8]): 0.866
